From PubChem BioAssay
Sampled rows, rich in hits. Any-hit rate of the full collection: about 5.7%.
hcDAF12 agonist = activates DAF-12 receptor from parasite H. contortus. HEK293 hcDAF-12 lit1-tk-luc reporter, luminescence; 0% DMSO, 100% Δ7-dafachronic acid. hit rate 1.4% among 370,000. AID 652067. activation, % at 6.8 µM;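 active = activation above the mean of all tested compounds plus 3 SD, cut at about 5.5% in these data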;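 also: 100% = response to 3 µM Δ7-dafachronic acid high control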
hgDAF-12 ag = agonists of H. glycines DAF-12 nuclear receptor | hit rate 1.8% among 370,000 | HEK293 GAL4-hgDAF12 UAS-luciferase reporter, agonist luminescence; normalized to butyrate control | activation, % at 6.8 µM;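 active = activation above a cutoff set at the mean of all screened compounds plus 3 SD, cut at about 10% in these data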;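 also: 0% = DMSO wells and 100% = sodium butyrate wells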
ssDAF-12 act = S. stercoralis DAF-12 activation, primary screen | hit rate 1% among 370,000 | activation, % at 6.8 µM | AID 652126 | HEK293 ssDAF-12/GRIP1 lit1-tk-luc reporter, luminescence; % of 3 µM dafachronic acid response;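 active = activation above the mean over all tested compounds plus 3 SD, cut at about 0.9% in these data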;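 also: 0% = DMSO-only wells and 100% = 3 µM delta7-dafachronic acid wells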
AHR activator = human AHR activation; AHR-responsive luciferase reporter cells, luminescence; hit rate 2.5% among 320,000; activation, % at 5 µM; P35869; AID 2796; in the data active = activation above about 47%;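 also: 0% = vehicle wells and 100% = reference agonist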
DAX1 inh-1 = inhibitors of human orphan nuclear receptor DAX1 (NR0B1); hit rate 0.99% among 340,000; HEK293 Gal4-DAX1 luciferase reporter, luminescence; AID 504766; P51843; inhibition, % at 6.75 µM;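 active = inhibition above the mean over all tested compounds plus 3 SD, cut at about 4.2% in these data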;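 also: 0% = DAX1-transfected cells with DMSO and 100% = empty-vector control cells with DMSO; inhibition shows as a rise in luminescence from relieved DAX1 repression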
DAX1 inh-2 = DAX1 (NR0B1) inhibition, primary screen. HEK293T StAR-luciferase reporter, SF-1/DAX-1 repression relief. AID 652010. inhibition, % at 6.8 µM. hit rate 1.1% among 370,000;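 active = inhibition above the mean over all tested compounds plus 3 SD, cut at about 3.6% in these data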;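 also: 0% = DAX-1 cells with DMSO and 100% = cells lacking DAX-1 with DMSO; higher inhibition means more luminescence from relief of DAX-1 repression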
DAX1 conf = NR0B1 (human) inhibition, confirmation; inhibition, % at 6.8 µM; hit rate 87% among 2,400; shares compounds with DAX1 inh-2; AID 652134; HEK293T StAR-promoter luciferase reporter, SF-1/DAX-1 repression;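 active = inhibition above the average of every tested compound plus 3 SD, cut at about 3.8% in these data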;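 also: 0% = DAX-1 cells with DMSO and 100% = no DAX-1 control cells with DMSO; active compounds raise luminescence by relieving repression of the StAR reporter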
SF1 mutant ctr = nonselective inhibitor or artifact in SF-1 mutant DAX1 counter-screen | HEK293 StAR-luciferase, SF-1 AF2 mutant, luminescence | hit rate 78% among 2,400 | inhibition, % at 6.8 µM | shares compounds with DAX1 inh-2;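 active = inhibition above the mean of all tested compounds plus 3 SD, cut at about 3% in these data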;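 also: 0% = DAX-1 transfected cells with DMSO and 100% = cells without DAX-1 with DMSO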
An asterisk follows results filed as active; · = not tested or not shown.

SMILES	hcDAF12 agonist	hgDAF-12 ag	ssDAF-12 act	AHR activator	DAX1 inh-1	DAX1 inh-2	DAX1 conf	SF1 mutant ctr
O=C(NCCn1ccc2ccccc21)c1ccc2c(c1)OCO2	4.2	7.5	0.0	18.8	3.2	4.8*	12.7*	7.9*
CCOC(=O)C1CCCN(C(=O)/C=C/c2ccc(Cl)cc2)C1 (centres undefined)	-1.3	-1.2	-1.5	2.5	0.3	-0.2	·	·
CC(=O)Nc1cccc(-c2cccc3nccn23)c1	1.5	10.0	-0.6	·	·	5.4*	5.6*	3.7*
C/C=C/c1ccc2c(c1)O[C@@H](CN(C)C(=O)c1ccc(F)cc1)[C@@H](C)CN([C@H](C)CO)S2(=O)=O	-2.4	-2.1	-1.4	·	1.0	4.8*	-1.1	4.4*
N#Cc1cccnc1N1CCN(C(=O)COCC(=O)O)CC1	0.4	1.0	-0.3	-0.1	4.0	-0.1	·	·
CS(=O)(=O)N(CC(=O)Nc1ccc2c(c1)OCO2)Cc1ccccc1	0.3	-1.6	-1.4	15.0	-0.3	0.1	·	·
CC(C)n1nnnc1C1c2ccccc2C(=O)N1CCc1c[nH]c2ccccc12 (centres undefined)	2.5	5.4	-0.7	·	·	5.5*	2.6	2.3
O=C(O)c1cc(=O)c2c(Cl)cc(Cl)cc2[nH]1	0.0	1.9	-1.2	0.4	0.7	-0.1	·	·
CC(C(=O)Nc1ccc2c(c1)OCO2)c1ccc([N+](=O)[O-])cc1 (centres undefined)	-0.5	-1.9	-1.5	25.8	0.5	-0.5	·	·
Cc1cc(NC(=O)c2nn(C)c(C)c2Br)no1	2.6	2.2	-0.5	62.7*	0.4	4.6*	4.6*	5.2*
O=C1c2ccccc2C(c2nnnn2Cc2ccccc2)N1CCc1ccccc1F (centres undefined)	5.1	11.1*	-0.3	·	·	9.2*	-3.6	-0.6
Cc1ccc(N=C/C(C(=O)C(F)(F)F)=C(\O)c2cccs2)cc1	6.5*	5.4	0.5	22.0	-2.7	4.5*	18.4*	6.2*
O=C(N/N=C1\C2CN3CCN(C2)CC1(c1ccccc1)C3)c1ccc(F)cc1	-0.8	9.8	-1.7	6.0	1.8	0.6	·	·
Cn1nc([N+](=O)[O-])nc1N1CCN(c2ccc(F)cc2)CC1	-1.5	-0.2	-1.2	-12.3	1.1	0.0	·	·
O=S(=O)(Nc1cccc(-c2ccc(N3CCCCCC3)nn2)c1)c1ccc(F)cc1	4.0	4.2	0.1	8.7	1.9	5.7*	2.5	2.6
S=C(Nc1ccccc1Cl)Nc1ccc(Cl)cc1Cl	-0.2	-1.5	-1.5	3.6	0.5	0.0	·	·
Clc1ccc(-c2nnc(-c3cccnc3)o2)cc1	0.2	3.4	0.0	-7.4	2.6	0.9	·	·
COC(=O)CSc1nc2cc3c(cc2cc1C)OCO3	0.2	-2.0	-1.9	1.3	-1.1	-1.1	·	·
Cc1ccc(Cc2cnc(NC(=O)c3ccco3)s2)cc1	5.9*	13.2*	0.9	3.6	-0.3	6.6*	16.0*	5.2*
COC(=O)c1ccc(NC(=O)C(=O)c2cccn2C)cc1	5.1	18.2*	0.4	9.7	-2.8	6.9*	15.1*	7.3*
Cc1cccnc1NC(=O)COc1ccc2c(c1)CCC2	0.8	9.1	1.0*	-1.5	0.2	6.1*	4.7*	1.6
CC(C)(c1ccccc1)c1ccc(OCc2ccc(C(=O)O)o2)cc1	4.0	9.4	0.4	·	2.4	11.1*	5.3*	4.9*
CC(C)(C)c1ccc(C(=O)NC(=S)NNC(=O)COc2ccccc2)cc1	2.4	11.1*	-0.4	28.6	0.9	12.0*	2.4	2.0
OC[C@@H]1CC[C@@H](Cc2ccc(-c3ccccc3)cc2)O1	3.8	9.5	0.4	·	1.6	5.6*	6.7*	4.8*
COc1ccc(C(=O)Nc2nccs2)cc1OC	-0.4	6.6	-0.9	34.9	2.1	-0.5	·	·
SMILES	hcDAF12 agonist	hgDAF-12 ag	ssDAF-12 act	AHR activator	DAX1 inh-1	DAX1 inh-2	DAX1 conf	SF1 mutant ctr
O=C(c1cnccn1)N(c1ccccc1)C1(C(=O)NC2CCCCC2)CCCCC1	-1.3	-0.8	-0.4	-1.6	-0.7	0.5	·	·
Cc1cc(NC(=O)c2ccco2)sc1C	5.7*	7.3	0.7	4.5	0.5	4.5*	6.4*	4.5*
Cc1nc2nc(-c3ccc(Cl)cc3)cn2nc1C	5.1	9.6	0.4	36.7	-0.4	6.2*	9.4*	2.9*
C/C(=N\NC(=O)c1ccc2c(c1)OCO2)c1ccc2c(c1)OCO2	0.1	3.8	-1.1	26.5	2.5	-0.1	·	·
CCOC(=O)N1CCN(C(=O)c2ccc3c(=O)n(CCC4=CCCCC4)c(=O)[nH]c3c2)CC1	-2.0	-2.4	-0.8	-5.3	-1.1	-1.4	·	·
CCSc1nnc(NC(=O)c2csc(C)c2)s1	1.4	5.1	-0.8	-0.9	0.6	1.4	·	·
Cc1cc(OCc2cc(C(=O)N3CCCCCC3)no2)cc(C)c1Cl	3.6	7.7	0.5	6.7	1.4	5.5*	7.1*	4.1*
COC(=O)CSc1nc(N2CCOCC2)c2c(c1C#N)CC(C)(C)OC2	-2.0	-1.9	-1.5	2.1	0.3	0.1	·	·
Cc1nc2ccc(NC(=O)c3cccs3)cc2s1	2.7	8.1	0.1	2.1	0.5	7.4*	9.3*	4.7*
COc1ccc(N2CC(C(=O)OCC(=O)c3ccccc3)CC2=O)cc1 (centres undefined)	0.0	-0.7	-1.0	0.3	0.9	-0.2	·	·
COc1ccc(NCC(=O)n2c(C)c(C)c3ccccc32)cc1	0.1	5.8	-2.0	24.8	0.8	-3.8	·	·
Cc1cccc2nc(COc3ccc4ccccc4c3Br)cn12	6.0*	10.1	0.3	16.3	6.5*	4.8*	11.9*	7.3*
CCc1ccc(NC(=O)Nc2ccon2)cc1	2.6	5.1	-0.5	10.8	2.9	4.6*	5.6*	5.4*
O=C(NNC(=O)c1cccs1)c1ccc(Cl)c([N+](=O)[O-])c1	2.1	-1.2	-1.0	0.1	-0.3	-0.4	·	·
Cc1cc(C)c(NC(=O)CSc2nc3ncc(Br)cc3[nH]2)c(C)c1	-0.4	2.5	-1.0	11.5	0.4	-0.3	·	·
Cc1ccc(OCc2cc(C(=O)N3CCN(c4ccccc4)CC3)no2)cc1C	3.9	12.9*	-0.1	29.2	3.7	5.8*	10.8*	6.5*
COc1cc(C)ccc1OCc1cc(C(=O)N2CCN(C3CCCCC3)CC2)no1	3.2	10.5*	-0.5	3.5	1.3	5.7*	5.7*	3.8*
CCOC(=O)[C@]12CCCCC/C=C\1N(CCc1ccc(Cl)cc1)C(=O)[C@H]2CC(=O)N1CCSCC1	-2.4	0.7	-1.7	·	·	-1.8	·	·
